{
  "source": "PubChem BioAssay (NCI)",
  "note": "This is part of a sample that, as a whole, favours compounds with a hit. Of some 83,000 tested, about 20% had one in any assay.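 Cells were grown in 96-well plates and exposed to the test compound at a single concentration for 48 hours; results are reported as percent growth, with values below 10 considered active.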 A number with no mark means an inactive call. Active and inactive are the calls of the source.",
  "data": [
    {"tested_on": "LOX IMVI melanoma", "test": "NCI-60 one-dose screen, 48 h (100 = growth as untreated, 0 = no growth, -100 = all killed)", "details": "10 µM unless noted", "procedure": "Growth inhibition of the LOX IMVI human tumor cell line is measured as a screen for anti-cancer activity. Cells are grown in 96 well plates and exposed to the test compound for 48 hours. Compounds are tested at a single concentration, which is 10^-5 M for most compounds. The reported endpoint is percent growth (GI% or GIPRCNT), where numbers from 0 - 100% represent growth inhibition, and numbers from -100% - 0 represent cell death. For example, a value of 40 represents 60% growth inhibition. A value of 0 means no net growth occurred over the course of the experiment. A value of -40 indicates 40% of cells at the beginning of the experiment died by the end of the experiment. A value of -100 means all cells are dead at the end of the experiment.\nNCI-60 Human Tumor Cell Lines Screen was performed using the standard one-dose NCI protocol, which is described in more detail at https://dtp.cancer.gov/discovery_development/nci-60/default.htm.\nCompounds with GIPRCNT values below 10 were considered active. Activity score was based on GIPRCNT using the following formula: […]\nScore is 0 for GIPRCNT values of 100 or above, 50 for GIPRCNT values of 0, and 100 for GIPRCNT values of -100.", "values": [
      {"smiles": "O=C(CN1C(=O)S/C(=C\\C(Cl)=C\\c2ccccc2)C1=O)NCCc1ccc(O)cc1", "growth": "-51.5% (active)"},
      {"smiles": "CCCCCCCCCCCCCCCCCCOc1ccccc1CC(=O)OCC[N+](C)(C)C", "growth": "29.3%"},
      {"smiles": "CCOC(=O)C/C(=N\\Nc1cc(=O)[nH]c2ccc(Br)cc12)C(=O)OCC", "growth": "94.4%"},
      {"smiles": "COc1ccc(/C=C(\\C#N)n2nnc3cc(Cl)ccc32)cc1", "growth": "-45.7% (active)"},
      {"smiles": "COc1c(B(O)O)cccc1-c1cc(C)c2c(ccc3[nH]ncc32)n1", "growth": "56.9%"},
      {"smiles": "O=C(O)CCCN1C(=O)/C(=C/c2cn(-c3ccccc3)nc2-c2ccc([N+](=O)[O-])cc2)SC1=S", "growth": "46.2%"},
      {"smiles": "COc1cc2c(c(OC)c1OC)CCC(c1cccc(C(=O)Nc3ccc(C#N)cc3)c1)O2", "note": "(stereo not given)", "growth": "39.5%"},
      {"smiles": "COc1cc2c(cc1OCCCN1CCN(CCCOc3cc4c(cc3OC)C(=O)N3CC(F)(F)C[C@H]3C=N4)CC1)N=C[C@@H]1CC(F)(F)CN1C2=O", "growth": "12%"},
      {"smiles": "COc1ccc2c(c1)N(CCO)C1=C(C(=O)OC1)C2c1cccc(F)c1", "note": "(stereo not given)", "growth": "27.5%"},
      {"smiles": "Cn1cc(C(=O)c2nc(-c3c[nH]c4ccccc34)no2)c2cc(F)ccc21", "growth": "39.5%"},
      {"smiles": "CCC(=O)Oc1ccc(-c2ccccc2)cc1Br", "growth": "107%"},
      {"smiles": "CN(C)CC(C)(C)C(=O)/C=C/c1ccccc1", "growth": "-84.8% [25 µM] (active)"},
      {"smiles": "CC(=O)N1N=C(c2ccc(C(F)(F)F)c(F)c2)CC1c1[nH]c(C)c(C(=O)NCC(F)(F)F)c1C", "note": "(stereo not given)", "growth": "71.5%"},
      {"smiles": "O=C(NNC(=O)c1ccc(NC(=O)c2ccccn2)cc1)Nc1ccc([N+](=O)[O-])cc1", "growth": "105%"},
      {"smiles": "COc1ccc2c(c1)c(-c1nc(-c3c[nH]c4ccncc34)cs1)cn2C", "growth": "-93.3% (active)"},
      {"smiles": "COc1ccccc1NC(=O)N=Nc1c(O)[nH]c2ccccc12", "growth": "98.2%"},
      {"smiles": "COc1ccc(-c2ccc(-c3ccc(C(=N)N)cc3)s2)cc1Cl", "growth": "-76.7% (active)"},
      {"smiles": "O=C(Nc1cccc(-c2ccc(Cl)c(C(F)(F)F)c2)c1)C1CCN(Cc2cccc3cccnc23)CC1", "growth": "-98.2% (active)"},
      {"smiles": "CCOC(=O)C1=C(c2ccccc2)N=C2SC=C(c3ccc(Cl)cc3)N2C1c1ccc(Cl)cc1", "note": "(stereo not given)", "growth": "88.3%"},
      {"smiles": "CCOC(=O)C(=O)C(C(=O)OCC)c1ccccc1", "note": "(stereo not given)", "growth": "106%"},
      {"smiles": "O=C(Nc1nc2ccc(C(=O)N3CCN(/C=C/c4ccccc4)CC3)cc2s1)c1ccc(NCCc2ccccc2)c([N+](=O)[O-])c1", "growth": "47.4%"},
      {"smiles": "O=C(OC(CO)C(=O)NC12CC3CC(CC(C3)C1)C2)c1ccc(Cl)cc1", "note": "(stereo not given)", "growth": "101%"},
      {"smiles": "C=C1CC[C@@H]2[C@](C)(COC(C)=O)[C@H](OC(C)=O)CC[C@@]2(C)[C@@H]1CC(Nc1ccc(S(=O)(=O)Nc2ncccn2)cc1)C1=CCOC1=O", "note": "(stereo not given in full)", "growth": "-79.8% (active)"},
      {"smiles": "Cn1cc(-c2csc(-c3c[nH]c4ccc(Br)cc34)n2)c2ccnc(Cl)c21", "growth": "26.2%"},
      {"smiles": "CCCCCCCCCCCCCCCCOCCCOP(=O)(O)C1CCCN(O)C1=O", "note": "(stereo not given)", "growth": "0.67% (active)"},
      {"smiles": "OB1OCc2cc(/C=C/c3cccc(C(F)(F)F)c3)ccc21", "growth": "-72.5% (active)"},
      {"smiles": "COc1ccc(CNc2c3ccccc3nc3ccccc23)cc1", "growth": "20.9%"},
      {"smiles": "CC1CCc2c(C(=O)Nc3ncc(Cc4cccc([N+](=O)[O-])c4)s3)csc2C1", "note": "(stereo not given)", "growth": "20%"},
      {"smiles": "O=C(NCCCl)Nc1ncccc1OCc1ccccc1", "growth": "102%"},
      {"smiles": "Nc1n[nH]c2cccc(C#Cc3cccc(C(=O)Nc4cc(C(F)(F)F)cc(C(F)(F)F)c4)c3)c12", "growth": "41.2%"},
      {"smiles": "Cn1ccnc1C(=O)/C=C/c1ccc(CC(=O)Nc2cc(C(F)(F)F)cc(C(F)(F)F)c2)cc1", "growth": "56.5%"},
      {"smiles": "CNC(=O)c1[nH]cc(-c2ccc(OC)cc2)c1-c1cc(OC)c2c(c1OC)OCO2", "growth": "96.5%"},
      {"smiles": "O=C(Nc1nc2ccccc2s1)c1ccc(F)cc1", "growth": "101%"},
      {"smiles": "CC/C(=C(/c1ccc(Cl)cc1)c1ccc(OCCN(C)C)cc1)c1ccc(Cl)cc1", "growth": "65.3%"},
      {"smiles": "C/C(=N\\O)c1ccc(Cl)cc1", "growth": "105%"},
      {"smiles": "Nc1cc(C(=O)NC[C@H]2CN(c3ccc(N4CCC(C(=O)O)CC4)cc3)C(=O)O2)ccc1Cl", "growth": "97%"},
      {"smiles": "COc1ccc(C(=O)c2cc3c(N)c(C(=O)Nc4ccc(C)cc4)sc3nc2C)cc1", "growth": "39.2%"},
      {"smiles": "CCCC/C=C/[C@@H]1C[C@H]1CCO", "growth": "98.2%"},
      {"smiles": "Cc1ccc(C(=O)c2ccc(CC(=O)N/N=C/c3ccccc3O)n2C)cc1", "growth": "58%"},
      {"smiles": "O=C(c1ccccc1)c1ccc(C2CCCCC2)cc1", "growth": "94.6%"}
    ]}
  ]
}
